“And” between values parts separate entries of the source, which are not always exact repeats. Equal values may be shown once. This is part of a sample that, as a whole, favours compounds with a hit. Of some 83,000 tested, about 20% had one in any assay.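 Assay: single dose, 48 h. Readout: percent growth (0 = no net growth; negative = cell death). Active: <10.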 The source made the active and inactive calls.

For this experiment, the system named is MDA-MB-468 breast. Briefly: NCI-60 one-dose screen, 48 h (100 = growth as untreated, 0 = no growth, -100 = all killed). The following applies: 10 µM unless noted.
With `CCOC(=O)Cn1c(=O)c2sc3ncccc3c2n2nnc(-c3ccccc3)c12`, the growth is 119% (inactive).

For `COc1ccc(/C=C/c2nc(Nc3ccc(Cl)cc3)c3ccccc3n2)cc1`, the growth was 28.1% (inactive).

Turning to `O=c1[nH]ccc2nc(N3CCC(O)CC3)nc(Nc3cccc(C(F)(F)F)c3)c12`, the growth was 14.5% (inactive).

With `O=[N+]([O-])C=C(c1ccccc1)c1ccccc1`, the growth is -4.43% (active).

On to `CC(C)(C)n1cc(-c2ccnc(NCCCNS(=O)(=O)c3ccc(C(F)(F)F)cc3)c2)c(-c2cccc(O)c2)n1`, for which the growth is 11.8% (inactive).

For the molecule `COc1ccc2c(c1)CCCN2c1c2ccccc2nc2ccccc12`, the growth was -3.81% (active).

Consider `Nc1ncnc2c1C(c1ccc(Br)cc1)c1sc3c(F)cccc3c1O2` (stereo not given), for which the growth is 103% (inactive).

On to `C=CCOc1cccc(/C=C2\SC(=Nc3ccc(O)cc3)NC2=O)c1`, for which the growth is -7.52% (active).

For `O=C1[C@@H]2Cc3c([nH]c4ccccc34)[C@@H](c3ccc(Cl)cc3)N2C(=O)CN1C1CCN(Cc2c(F)cccc2F)CC1`, the growth was 40.3% (inactive).

For the molecule `COc1ccc(-c2nc(/C=N/Nc3cc(C)nc4ccc(Br)cc34)c(C)o2)cc1`, the growth was -78.9% (active).

Turning to `CC(C)(C)Nc1nc2c(OCCc3ccccc3)cccn2c1-c1ccc(Cl)cc1`, the growth was -22.4% (active).

As for `CS(=O)(=O)c1nccc(-c2c(-c3ccc(F)c(OCCc4ccccc4)c3)nc3sccn23)n1`, the growth was -83.4% (active).

Consider `NC(=O)c1n[nH]n2c1nc(=O)c1c3c(sc12)CCCC3`, for which the growth is 120% (inactive).

On to `Cn1ccnc1C(=O)/C=C/c1ccc(CC(=O)Nc2ccc(S(F)(F)(F)(F)F)cc2)cc1`, for which the growth is -22.9% (active).

Take `CCCCCOC(=O)c1ccccc1O`: the growth is 107% (inactive).

As to `O=C1CSC(c2ccccc2Cl)N1c1nnc(Cn2cnnc2)o1` (stereo not given), the growth is 27.2% (inactive).

`COc1cccc(C(=O)NNc2nc(N3CCN(C4CCCCC4)CC3)nc(N3CCN(C(c4ccccc4)c4ccccc4)CC3)n2)c1`: the growth is 13.6% (inactive).

As for `O=C(CCCCCC/C=C\c1csc(Br)n1)NO`, the growth is 84.9% (inactive).

With `Nc1ccccc1SC(CC(=O)c1ccccc1)c1cccc([N+](=O)[O-])c1` (stereo not given), the growth was 85.9% (inactive) and 77.9% (inactive).

As for `Cn1cccc1/C=C1\C(=O)Nc2ccccc21`, the growth was -1.95% (active).

As for `O=C(Nc1cc(Cl)ccc1O)c1cccc(Nc2ccnc(C(F)(F)F)c2)c1`, the growth is 16% (inactive).

For `CS(=O)(=O)Nc1ccc(OCc2nnc(-c3ccc(Cl)cc3)o2)c(F)c1`, the growth is 86.8% (inactive).

As to `COc1cc(/C=C2\C(=O)N(CCCCn3c4ccccc4c(=O)c4ccccc43)c3ccccc32)cc(OC)c1O`, the growth was 46.2% (inactive).

With `CC(=O)c1ccccc1O`, the growth was 101% (inactive) and 103% (inactive) and 108% (inactive).

`c1ccc(-c2oc3ccccc3c2-c2ccccc2)cc1`: the growth was 97.9% (inactive).

As to `c1cc(C2CCCCC2)ccc1OCCCCCCN1CCNCC1`, the growth was 1.63% (active).

With `COc1cc(C2C=C(c3ccc(C)cc3)Nc3nc(SC)[nH]c(=O)c32)ccc1Oc1ccnc2cc(Cl)ccc12` (stereo not given), the growth was 75.3% (inactive).

As for `C=CCc1cc(Nc2c3ccc(Cl)cc3nc3ccc(OC)cc23)cc(CN(CC)CC)c1O`, the growth is -19.1% (active).

In the case of `Nc1ncnc2c1C(c1ccccc1)c1ccc3ccccc3c1O2` (stereo not given), the growth is 86.5% (inactive).

On to `COc1cc2c3c(n(CCCNC4CCCCC4)c(=O)c2cc1OC)-c1cc2c(cc1C3=O)OCO2`, for which the growth is 78.8% (inactive).

In the case of `Nc1c(C(=O)Nc2cccc(Cl)c2)sc2nc3c(cc12)CCCC3`, the growth was 74.2% (inactive).

On to `CC(=O)c1cc2c(N)c(C(=O)Nc3cccc(F)c3C)sc2nc1C`, for which the growth was 54.2% (inactive).

In the case of `Fc1cc(-c2cnc3nonc3n2)c(Cl)cc1Cl`, the growth is 61.8% (inactive).

Regarding `Cc1cc(C)c(S(=O)(=O)Oc2ccccc2[N+](=O)[O-])c(C)c1`, the growth is -0.215% (active).

Turning to `CC1(COc2ccc3ncc(C#Cc4cncc(C(=O)Nc5cccc(C(F)(F)F)c5)c4)n3n2)COC1`, the growth is 102% (inactive).

On to `CCn1cc(/C=C2\Oc3cc(OCC#N)ccc3C2=O)c2cc(OC)ccc21`, for which the growth was 20% (inactive).

For the molecule `O=C(N[C@@H]1CCCc2ccccc21)[C@H](CCC(=O)N1CCN(C2CCCCC2)CC1)N1C(=O)[C@@H](N2C(=O)OC[C@@H]2c2ccccc2)[C@H]1/C=C/c1ccccc1`, the growth was -34.6% (active).

Consider `Cc1ccc(Nn2c(SCC(=O)Nc3nc(-c4ccccc4)cs3)nc(C)c2C)cc1`, for which the growth was 17.7% (inactive).

`Clc1ccc(-c2nc3ccccc3s2)cc1Cl`: the growth is 110% (inactive).

As to `Nc1cccc(-c2nc3sccn3c2-c2ccnc(NCCCNS(=O)(=O)c3ccc(C(F)(F)F)cc3)n2)c1`, the growth is 0.59% (active).

For the origin of these results see PubChem BioAssay (NCI).
